The text below walks through data of PubChem BioAssay AID624330 (Southern Research Specialized Biocontainment Screening …, 2012).

In all, about 340,000 compounds went through this assay and about 2,100 (0.62%) were called active. Not all results are given here. Potency and affinity values are given separately. Unmarked numbers belong to inactive results.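 How the source made its calls: active means first-screen hits whose inhibition reached a set limit at any dose in the follow-up dose series; inconclusive means inhibition above the set first-screen limit but never retested; inactive means the rest.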

For the experiment, the target named is Rac GTPase-activating protein 1 (Homo sapiens) (UniProt Q9H0H5). As to the kind of experiment: MgcRacGAP GTPase-activating activity inhibitors, confirmation, biochemical, ADP Hunter fluorescence, primary and confirmatory (AID 624330).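 Further: fluorescence reports GDP produced by GAP-driven GTP hydrolysis.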 The conditions noted are these: MgcRacGAP-stimulated Rac1 GTP hydrolysis, at 30 µM, stronger effect = higher value, GST-tagged Rac1 F28L mutant substrate.
Sequence of Rac GTPase-activating protein 1 (Homo sapiens) (Q9H0H5 whole entry, looked up): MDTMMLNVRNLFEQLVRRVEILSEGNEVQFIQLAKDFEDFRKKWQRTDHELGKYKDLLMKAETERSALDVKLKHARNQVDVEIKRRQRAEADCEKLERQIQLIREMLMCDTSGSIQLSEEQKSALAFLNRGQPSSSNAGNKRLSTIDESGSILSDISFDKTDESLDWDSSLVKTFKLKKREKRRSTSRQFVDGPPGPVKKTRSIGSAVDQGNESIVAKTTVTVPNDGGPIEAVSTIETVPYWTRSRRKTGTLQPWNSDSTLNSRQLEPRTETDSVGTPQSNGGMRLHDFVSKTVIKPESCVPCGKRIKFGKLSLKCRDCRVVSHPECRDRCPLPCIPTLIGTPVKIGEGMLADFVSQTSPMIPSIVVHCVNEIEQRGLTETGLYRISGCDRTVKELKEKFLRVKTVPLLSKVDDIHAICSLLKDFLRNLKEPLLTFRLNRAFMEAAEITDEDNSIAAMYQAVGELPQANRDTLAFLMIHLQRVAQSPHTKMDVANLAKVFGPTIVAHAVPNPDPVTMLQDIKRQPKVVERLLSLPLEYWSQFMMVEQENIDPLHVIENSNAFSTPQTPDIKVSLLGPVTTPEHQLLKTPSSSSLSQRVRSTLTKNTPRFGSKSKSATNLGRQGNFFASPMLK
As for `CCOc1ccc(NC(=O)CN2CCN(CC(=O)Nc3ccc(C(=O)OC)cc3)CC2)cc1`, the inhibition was 6.74%. To `C/C(=N\NC(=O)Cn1nc(C)c([N+](=O)[O-])c1C)c1ccc(Cl)s1` belongs 5.29%; to `COC(=O)c1scc2c(=O)cc(C(F)(F)F)[nH]c12`, 6.18%; to `Cc1cc(OCC(=O)N(C(C)C)C(C)C)cc(C)c1Br`, 7.37%. Take `COc1ccc(/C=N/N2CCOCC2)cc1O`: the inhibition was 6.98%. With `COc1ccccc1N1CCN(/N=C(\C)c2ccc(O)cc2)CC1`, the inhibition is 8.49%. Take `COc1ccc(/C=N/N2CCN(C)CC2)cc1OC`: the inhibition was 4.11%.

`COc1cc(/C=N/N2CCN(Cc3ccc(C)cc3)CC2)cc(OC)c1O`: the inhibition was 25.8%.

Take `CC(=O)Oc1ccc(/C(C)=N/N2CCN(Cc3ccc(C)cc3)CC2)cc1`: the inhibition is -1.21%. For `COc1ccc(/C=N/N2CCN(c3ccccc3OC)CC2)cc1OC`, the inhibition was 1.46%.

For the compound `COc1ccccc1N1CCN(/N=C(\C)c2ccccc2O)CC1`, the inhibition is 9.26%. As to `COc1ccc(/C=N/N2CCN(c3ccccc3OC)CC2)cc1Br`, the inhibition is 5.46%. To `COc1ccc(-c2cc([C@H]3[C@H]4C=CC[C@@H](C)[C@@H]4C(=O)N3Cc3ccccc3)ccc2F)cc1` belongs 4.49%; to `CCC(C)N(C(=O)COC(=O)c1ccc(=O)n(Cc2ccccc2)n1)C1CCS(=O)(=O)C1` (stereo not given), 2.85%. As for `CSc1nc(C(=O)N2CCc3c([nH]c4ccccc34)C2c2ccccn2)cs1` (stereo not given), the figure is 3.69%. As to `CCCCNC(=O)Cn1c(=O)c2c(ncn2CCC(C)C)n(Cc2ccccc2)c1=O`, the inhibition is 6.76%. As for `CCOC(=O)/C=C1\SCC(=O)N1CC(=O)NC(c1ccccc1)c1ccccc1`, the figure is 5.26%; as for `CN(CC(=O)Nc1cccc(F)c1)C(=O)CSc1ccccc1`, 1.63%; as for `COc1ccccc1N1CCN(/N=C/c2cc(OC)c(OC)c(OC)c2)CC1`, -2.37%.

On to `COc1ccccc1N1CCN(/N=C/c2cccc(OC)c2O)CC1`, for which the inhibition was -28.4%. For `COc1ccccc1N1CCN(/N=C/c2cccc(O)c2)CC1`, the inhibition was 10.5%. Regarding `COc1ccccc1N1CCN(/N=C\c2ccccc2)CC1`, the inhibition was -17.8%. To `CC1CCCCC1NC(=O)CSc1nnc(CC(=O)Nc2ccccc2F)n1C` (stereo not given) belongs 5.96%; to `O=C(C[C@@H]1C/C=C/CC[C@@H](Cc2ccc(F)cc2)C(=O)OCCNC1=O)N[C@H](CO)Cc1ccccc1`, 3.03%. To `COCC1CCN(Cc2cn(C)nc2-c2cccc(Cl)c2)C1` (stereo not given) belongs 1.3%; to `O=C(CCc1nnc2ccc(NCc3ccc(F)cc3)nn12)NC1CCCC1`, 12.4%; to `c1ccc(CNCc2ccc3c(c2)OCO3)nc1`, 4.13%. As for `CC(C)C(=O)N(Cc1ccc2c(c1)OCO2)Cc1ccccn1`, the figure is 7.22%. For the compound `O=C(CN1CCCc2ccccc21)Nc1cccc(S(=O)(=O)N2CCCC2)c1`, the inhibition was 9.73%.

`CNCc1c(C)nn(-c2ccccc2)c1C`: the inhibition is 8.94%. As for `CCn1ccnc1CN(C)Cc1nc(-c2ccccc2)no1`, the figure is -3.37%. As for `CC(=O)Nc1ccc(NC(=O)CSCc2ccccc2Cl)cc1`, the inhibition was 10.3%. Consider `C/C(=N\NC(=O)CSCc1ccccc1Cl)c1cccc(NC(=O)c2ccccc2)c1`, for which the inhibition was 4.95%. Consider `Cc1ccccc1Nc1nc(N)nc(COC(=O)c2ccc3c(c2)OCCO3)n1`, for which the inhibition is 12.6%. As to `O=C(Nc1ccccc1C(=O)Nc1ccc(F)cc1)c1ccco1`, the inhibition was 6.4%. As to `CCOc1ccc(S(=O)(=O)N2CCN(C(=O)c3ccc(C)c(S(=O)(=O)N4CCOCC4)c3)CC2)cc1`, the inhibition is 5.86%. With `CCOc1cc(CN2CCCCCC2)ccc1OC`, the inhibition is 25.5%. As to `COc1cc(OC)c(OC)cc1CN1CCN(C(=O)CC(C)C)CC1`, the inhibition is 12.8%. As for `COc1ccc(C(=O)N2CCN(Cc3cc(OC)c(O)c(OC)c3)CC2)cc1OC`, the figure is 18.5%. As for `COc1ccc(CN2CCN(C(=O)CC(C)C)CC2)cc1Br`, the figure is 26.2%. To `COc1ccc(C(=O)N2CCN(C(=O)CC(C)C)CC2)cc1OC` belongs -1.21%; to `COc1ccc(CN2CCN(C(=O)CC(C)C)CC2)cc1`, 26.1%. For `C=CCN1C(=O)c2ccc(C(=O)N(C)CC(=O)Nc3ccccc3Cl)cc2C1=O`, the inhibition is -7.53%. As for `CCOC(=O)c1ccc(NC(=O)c2nc[nH]c2C(=O)NCCCNC(=O)c2[nH]cnc2C(=O)Nc2ccc(C(=O)OCC)cc2)cc1`, the figure is -0.79%. As for `COc1ccc(N=Cc2c(O)c3ccccc3oc2=O)cc1`, the figure is 10.7%.

As for `COC(=O)c1ccccc1NC(=S)NC(=O)COc1ccccc1Cl`, the inhibition was 2.61%. To `CCOc1ccc(-n2c(-c3ccco3)n[nH]c2=S)cc1` belongs 15.8%; to `O=C(COC(=O)c1cccs1)NCCc1ccc(F)cc1`, 4.76%; to `CN1CCN(CC(=O)N2c3ccccc3C(C)(c3ccccc3)CC2(C)C)CC1` (stereo not given), 10.3%. Consider `CC1CC(C)(C)N(C(=O)CN2C(=O)CCC2=O)c2ccccc21` (stereo not given), for which the inhibition was -0.11%. For the compound `Cc1ccc2c(c1)C(C)CC(C)(C)N2C(=O)NC1CCCCC1` (stereo not given), the inhibition was 3.06%. With `CC1CC(C)(C)N(C(=O)CN2C(=O)c3ccccc3C2=O)c2ccccc21` (stereo not given), the inhibition is 2.35%. `CCN(CC)C(=O)[C@H]1C[C@H](CC(=O)NCCCN(C)C)C(=O)N2CCc3c([nH]c4ccc(Cl)cc34)[C@]12C`: the inhibition is 4.62%.

`O=C(NCc1ccccn1)NC12CC3CC(CC(C3)C1)C2`: the inhibition was 1.18%.

`O=C(NCc1ccccn1)C12CC3CC(CC(C3)C1)C2`: the inhibition is 3.08%.

As to `COc1cc(OC)c(OC)cc1/C=C1/C(=O)N=C(N)N1C`, the inhibition is 0.61%. As for `CC(NC(=O)/C=C/c1ccco1)c1nc2ccccc2n1Cc1ccccc1F` (stereo not given), the figure is -6.08%; as for `O=c1c(-c2ccco2)[n+]([O-])c2ccccc2n1OCc1ccccc1`, 2.31%; as for `Cc1c(Cl)cccc1NC(=O)CNCc1ccccc1F`, 5.19%. As for `O=C(CNCc1ccccc1Cl)Nc1ccccc1N1CCCCC1`, the inhibition was 28.3%.
